In PMC4336329 (PLoS ONE, 2015):
Out of some 310,000 compounds screened, about 14,000 (4.5%) showed an effect of 50% or more. Effects have a minus sign here. This is one part of a sample in which strong results are shown more often than they occur.

Each compound was assayed against human ether-à-go-go-related gene (hERG) potassium channel (human, UniProt Q12809) (assay: primary screen, population patch clamp on CHO cells stably expressing hERG; higher = less effect of the substance).
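Also: peak tail current of the secondary pulse compared with the same well before compound.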

Chain of human ether-à-go-go-related gene (hERG) potassium channel (Q12809 whole entry, looked up): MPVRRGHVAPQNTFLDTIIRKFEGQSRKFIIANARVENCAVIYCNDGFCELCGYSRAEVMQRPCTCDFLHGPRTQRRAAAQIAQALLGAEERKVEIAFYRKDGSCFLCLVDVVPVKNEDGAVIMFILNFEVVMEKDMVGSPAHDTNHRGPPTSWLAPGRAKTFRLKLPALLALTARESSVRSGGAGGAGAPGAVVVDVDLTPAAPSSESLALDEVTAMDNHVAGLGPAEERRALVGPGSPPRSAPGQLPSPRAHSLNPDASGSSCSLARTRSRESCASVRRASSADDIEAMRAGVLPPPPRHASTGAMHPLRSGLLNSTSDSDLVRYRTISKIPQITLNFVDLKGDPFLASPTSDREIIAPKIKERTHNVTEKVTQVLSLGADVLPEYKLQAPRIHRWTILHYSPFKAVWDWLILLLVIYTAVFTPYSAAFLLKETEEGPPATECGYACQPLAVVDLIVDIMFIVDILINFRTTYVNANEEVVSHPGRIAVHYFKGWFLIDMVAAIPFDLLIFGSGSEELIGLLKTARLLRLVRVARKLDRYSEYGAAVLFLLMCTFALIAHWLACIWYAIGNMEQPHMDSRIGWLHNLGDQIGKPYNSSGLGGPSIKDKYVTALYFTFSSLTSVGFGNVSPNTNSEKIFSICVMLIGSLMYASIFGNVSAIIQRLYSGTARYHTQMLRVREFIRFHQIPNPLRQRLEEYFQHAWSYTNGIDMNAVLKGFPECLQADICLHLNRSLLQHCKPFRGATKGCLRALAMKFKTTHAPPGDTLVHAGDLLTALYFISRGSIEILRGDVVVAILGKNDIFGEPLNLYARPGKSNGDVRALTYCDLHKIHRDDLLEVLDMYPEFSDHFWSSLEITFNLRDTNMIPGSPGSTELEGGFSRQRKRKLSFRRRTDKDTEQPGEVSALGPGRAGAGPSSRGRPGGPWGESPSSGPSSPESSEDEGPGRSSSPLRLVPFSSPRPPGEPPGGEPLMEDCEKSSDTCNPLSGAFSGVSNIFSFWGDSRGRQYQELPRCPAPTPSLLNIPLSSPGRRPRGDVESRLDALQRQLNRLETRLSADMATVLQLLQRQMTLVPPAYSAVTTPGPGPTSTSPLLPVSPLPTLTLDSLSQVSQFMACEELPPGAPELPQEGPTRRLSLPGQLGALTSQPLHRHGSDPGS

SMILES	hERG current change (%, negative = inhibition) at 10uM [%]
Cc1ccc(C(c2nnnn2CC2CCCO2)N2CCN(C(=O)c3ccco3)CC2)cc1 (stereo not drawn)	-4.13
Brc1ccc(-n2cccc2/C=N/n2cnnc2)cc1	-25.1
CCCCCCCC1c2c(c(C)c(C)oc2=O)Oc2c(C)c(C)oc(=O)c21	11.9
CCCNC(=O)CNC(=S)N(Cc1ccccc1F)C1CCCCC1	-10.8
CCn1c(CNC(=O)c2cccs2)n[nH]c1=S	3.27
CCCc1cc(=O)[nH]c(SCC(=O)N(CC)Cc2ccccc2)n1	7.9
COc1ccc(OCC(=O)NS(=O)(=O)c2ccccc2)cc1	15.3
Cc1cc(=O)oc2cc(NC(=O)c3ccccc3OC(F)F)ccc12	26.9
C=CCc1c(C)nc(C)nc1N/N=C/c1ccc(F)cc1	-30.9
Brc1ccccc1CNCCc1ccc2c(c1)OCO2	0.404
CCOC(=O)c1ccc(NC(=O)CC2C(=O)N(c3ccccc3)C(=O)N2CCCOC)cc1 (stereo not drawn)	-4.49
COc1cccc(CN(C)C(=O)CSCC(=O)Nc2ccc(C)cc2)c1OC	-12.9
CCOC(=O)c1cccc(N2C(N)=NC(N)=NC2(C)C)c1.Cl	-1.9
O=C(Nc1ccc([N+](=O)[O-])cc1)c1cc(-c2ccccn2)nc2c(Cl)cccc12	33
C/C(=N\NC(=O)c1c[nH]c2ccccc12)c1ccc2c(c1)OCO2	1.64
Cc1cc(C)nc(NC2=NCC(=O)N2CCc2c[nH]c3ccccc23)n1	-2.13
CC(=O)CCC(=O)N1CCCC(CNC(=O)c2ccc(-c3ccccc3)cc2)C1 (stereo not drawn)	-13.8
CCOC(=O)C1(Cc2cccc(OC)c2)CCN(Cc2cccc(OCC)c2O)CC1	-56.8
COc1ccc(OC)c(CN2CCC(CO)(CCOc3ccccc3)CC2)c1	-76.2

SMILES	hERG current change (%, negative = inhibition) at 10uM [%]
COc1ccc(S(=O)(=O)N2CCCC(C(=O)N3CCOCC3)C2)cc1Cl (stereo not drawn)	-14
COc1ccc(OCC(=O)Nc2ccc3c(c2)OCO3)cc1	-0.489
CCn1cc([N+](=O)[O-])c(C(=O)N2N=C(c3ccc4ccccc4c3)CC2c2ccccc2O)n1 (stereo not drawn)	3.19
CCN(CC)c1ncnc2scc(C3COc4ccccc4O3)c12 (stereo not drawn)	-8.77
O=C(c1cc(-c2ccncc2)nc2ccccc12)N1CCC2(CC1)OCCO2	-25.9
Cc1ccc(OCC(=O)N2CCCC(CO)(CCOc3ccccc3)C2)cc1 (stereo not drawn)	-30.4
CCCCCCn1cnc2c(oc3nc4c(cc32)CCCC4)c1=O	5.16
COc1ccc(NC(=O)NNC(=O)COc2ccc3cc(Br)ccc3c2)c(OC)c1	19.2
CCOc1ccc(CN(C)C(=O)Cc2c[nH]c3ccccc23)cc1	12
COCCn1c(SCC(=O)N2CCCc3ccccc32)nc2ccccc2c1=O	-72.6
O=C(CCCn1c(SCC(=O)NCC2CCCO2)nc2ccccc2c1=O)NCC1CCCO1 (stereo not drawn)	-5.18
COc1cc(C)nc(N2CCCC(C(=O)Nc3cccc(Cl)c3C)C2)n1 (stereo not drawn)	0.916
COc1cccc(NC(=S)N(Cc2ccc(Cl)cc2)Cc2ccc(C(=O)O)cc2)c1	25.6
Cn1nc(C(F)(F)F)c(-c2ccc(Br)cc2)c1NC(=O)c1cccnc1	0.61
O=C1CC(=O)N(CCc2ccc(F)cc2)C(=O)N1	9.33
O=C(NNC(=S)Nc1ccccc1Cl)c1ccccc1	5.93
COC(=O)C1=C(C(=O)OC)SC2(S1)C(C(=O)OC)=C(C(=O)OC)SC1=C2c2cccc(C)c2NC1(C)C	-51.6
CN1CCN(c2nc(Nc3ccc(F)cc3)nc(Nc3ccc(F)cc3)n2)CC1	-60.5
Nc1c2c(nc3ccccc13)CCN(Cc1ccccc1)C2	-56.1

SMILES	hERG current change (%, negative = inhibition) at 10uM [%]
Cc1ccc(-c2ccc(C(=O)O)[nH]2)cc1	-19.1
Cc1ccc2c(c1)C1CN(C)CCC1N2C(=O)COc1ccc(N(C)S(=O)(=O)c2cccs2)cc1 (stereo not drawn)	-52.9
O=[N+]([O-])c1ccc(N2CCCCCC2)c2ncccc12	5.54
CCCCN(C(=O)c1ccc2c(c1)OCCO2)c1c(N)n(CC(C)C)c(=O)[nH]c1=O	-11.7
Cc1oc(-c2cccs2)nc1CN1CCN(C(C)C)C(CCO)C1 (stereo not drawn)	4.95
CN1CCc2c(sc3c2c(=O)n(-c2ccccc2)c2nnc(SCc4ccc(Cl)cc4)n32)C1	-2.08
Cc1nnc2ccc(N3CCCC3)nn12	6.22
Cc1nnc(SCC(=O)NC2CC2)n1CCc1ccccc1	13
CCC1Oc2ccc(C)cc2N(CC(=O)NCCCN2CCCC2)C1=O (stereo not drawn)	-34.7
COC(=O)c1c(C(=O)OC)n(CCCN)c2ccc(C)cc12.Cl	-77
O=C(c1ccc(C(F)(F)F)cc1)C1CCCN(Cc2cccn2-c2ncccn2)C1 (stereo not drawn)	-80.3
CCc1ccc(NC(=O)CNC(=O)[C@@H]2Cc3ccccc3CN2)cc1	-19.9
CCCN(C#N)c1nc(NCC)nc(NC(C)C)n1	-10.2
Cc1ccc(/C=C(\C#N)C(=O)NCc2ccco2)o1	3.84
C/C=C(\C)C(=O)OC1c2c(ccc3ccc(=O)oc23)OC(C)(C)C1OC(C)=O (stereo not drawn)	-72.5
COc1ccc(Cl)cc1C(=O)Nc1ccncc1	-26.2
CCCc1ccc(OCc2ccc(C(=O)O)o2)c(OC)c1	8.51
O=C(NCc1ccccc1)C(=O)Nc1cccc(C(=O)O)c1	4.16
CCN(CC)CCOCCOC(=O)C(CC)(CC)c1ccccc1	-9.35
